Reference: PubChem BioAssay (Tox21)
Where “and” joins values, the source holds several entries; their conditions need not be identical. Equal values may be shown once. Inconclusive results are not listed. Entries that show only a call come without a potency. Some structures have more than one record in an assay (separate samples or runs), and their calls can disagree. Calls of active or inactive are those of the source. Unless noted, calls follow the shape of the dose curve; as a rule, active = well fitted curve in the direction sought with a large enough effect in the repeat runs; inconclusive = weak or mixed curves; inactive = no such curve, though single readings can be large; an effect the other way counts as inactive or inconclusive.

How the values were obtained:
[1] = qHTS assay to identify small molecule agonists of the peroxisome proliferator-activated receptor delta (PPARd) signaling pathway - cell viability counter screen (AID 743211); also: nearly all actives have a fitted effect of over 55% in size; also: potency is read from the fitted curve at half-maximal effect
Procedure, shortened: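 Multiplexed format: after the 2 h room-temperature LiveBLAzer B/G FRET step, CellTiter-Glo was added to the same wells. Luminescence after 30 min gave cell viability; compound exposure was 17 h at 37C.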

[2] = target: Peroxisome proliferator-activated receptor delta (Homo sapiens) (UniProt Q03181); experiment: qHTS assay to identify small molecule agonists of the peroxisome proliferator-activated receptor delta (PPARd) signaling pathway (AID 743212; calls by dose curve)
Chain of Peroxisome proliferator-activated receptor delta (Homo sapiens) (Q03181 whole entry, looked up): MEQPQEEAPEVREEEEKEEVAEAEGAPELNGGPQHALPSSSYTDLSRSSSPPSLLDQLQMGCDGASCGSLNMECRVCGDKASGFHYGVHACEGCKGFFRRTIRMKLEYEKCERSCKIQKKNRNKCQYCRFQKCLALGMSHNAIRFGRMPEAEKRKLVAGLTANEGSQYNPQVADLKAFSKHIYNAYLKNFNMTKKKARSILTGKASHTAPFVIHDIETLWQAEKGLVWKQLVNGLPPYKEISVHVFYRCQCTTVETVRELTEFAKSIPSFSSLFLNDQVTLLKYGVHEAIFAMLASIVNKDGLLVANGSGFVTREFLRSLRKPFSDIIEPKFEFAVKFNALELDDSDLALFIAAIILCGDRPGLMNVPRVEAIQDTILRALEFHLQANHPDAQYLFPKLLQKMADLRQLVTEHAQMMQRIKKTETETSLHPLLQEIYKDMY
Procedure, shortened: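 HEK293H PPARd-bla cells; 5 h preincubation 37 C/5% CO2; compound (DMSO) 37 C; LiveBLAzer B/G FRET substrate 2 h RT; fluorescence intensity.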

[3] = qHTS assay to identify small molecule antagonists of the peroxisome proliferator-activated receptor delta (PPARd) signaling pathway - cell viability counter screen (AID 743213); also: nearly all actives have a fitted effect of over 50% in size; also: potency is read from the fitted curve at half-maximal effect
Procedure, shortened: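 Same-well viability: cells pre-incubated 5 h, dosed with compound plus 300 nM L165041, kept 17 h at 37 C, FRET substrate 2 h RT, then CellTiter-Glo 30 min RT and luminescence.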

[4] = target: Peroxisome proliferator-activated receptor delta (Homo sapiens) (UniProt Q03181); experiment: qHTS assay to identify small molecule antagonists of the peroxisome proliferator-activated receptor delta (PPARd) signaling pathway (AID 743215; active = well fitted inhibition curve with a large enough effect in the signal ratio in the repeat runs, not every such curve was filed as active; the % refers to the signal ratio;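 also: cells stimulated with agonist L165041 at 300 nM final during compound exposure; series mostly up to about 62 µM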)
Procedure, shortened: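 HEK293H UAS-bla, PPARd; agonist L165041 300 nM final with cpd in DMSO; 37 C 17 h; FRET substrate, RT 2 h; fluorescence intensity.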

[5] = qHTS assay to identify small molecule agonists of the farnesoid-X-receptor (FXR) signaling pathway - cell viability counter screen (AID 743218); also: nearly all actives have a fitted effect of over 45% in size; also: potency is read from the fitted curve at half-maximal effect
Procedure, shortened: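 Parallel cytotoxicity test: compound-treated (16 h, 37 C) HEK 293T FXR-bla reporter cells were lysed with CellTiter-Glo and luminescence recorded.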

[6] = qHTS assay to identify small molecule antagonists of the farnesoid-X-receptor (FXR) signaling pathway - cell viability counter screen (AID 743221; active = well fitted cell-killing curve with a large enough effect in the repeat runs, not every such curve was filed as active; also: nearly all actives have a fitted effect of over 50% in size; also: potency is read from the fitted curve at half-maximal effect)
Procedure, shortened: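 CellTiter-Glo, 30 min RT, luminescence; same wells as the LiveBLAzer FRET read. Cells: FXR-UAS-bla HEK 293T. Treatment: compound with chenodeoxycholic acid 50 uM final, 16 h at 37 C.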

[7] = target: Vitamin D3 receptor (Homo sapiens) (UniProt P11473); experiment: qHTS assay to identify small molecule agonists of the vitamin D receptor (VDR) signaling pathway (AID 743222; calls by dose curve)
Chain of Vitamin D3 receptor (Homo sapiens) (P11473 whole entry, looked up): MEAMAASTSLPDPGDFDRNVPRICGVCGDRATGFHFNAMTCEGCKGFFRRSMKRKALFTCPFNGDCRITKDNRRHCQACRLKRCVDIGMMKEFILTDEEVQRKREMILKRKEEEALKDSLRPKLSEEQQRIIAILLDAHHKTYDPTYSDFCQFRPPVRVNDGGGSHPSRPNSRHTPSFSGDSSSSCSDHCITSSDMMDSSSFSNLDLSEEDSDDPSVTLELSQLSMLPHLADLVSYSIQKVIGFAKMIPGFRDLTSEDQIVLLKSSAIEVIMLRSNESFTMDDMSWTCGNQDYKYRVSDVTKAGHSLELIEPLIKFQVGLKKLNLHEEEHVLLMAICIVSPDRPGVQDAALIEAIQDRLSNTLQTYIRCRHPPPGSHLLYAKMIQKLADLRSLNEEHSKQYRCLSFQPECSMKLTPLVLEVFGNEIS
Procedure, shortened: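 In VDR-bla cells, compound-induced beta-lactamase expression is quantified by FRET substrate fluorescence. Treatment lasts 16 h at 37C; substrate develops 2 h at room temperature.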

[8] = qHTS assay to identify small molecule agonists of the vitamin D receptor (VDR) signaling pathway - cell viability counter screen (AID 743224); also: nearly all actives have a fitted effect of over 50% in size; also: potency is read from the fitted curve at half-maximal effect
Procedure, shortened: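 Plated VDR-bla cells (4 h, 37C) received compound, incubated 16 h, then LiveBLAzer substrate 2 h RT; CellTiter-Glo added afterwards, luminescence read at 30 min.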

[9] = qHTS assay to identify small molecule antagonists of the vitamin D receptor (VDR) signaling pathway - cell viability counter screen (AID 743225); also: nearly all actives have a fitted effect of over 50% in size; also: potency is read from the fitted curve at half-maximal effect
Procedure, shortened: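 Cytotoxicity toward the VDR-bla HEK 293T line was scored by ATP-based CellTiter-Glo luminescence, read in the wells already used for the beta-lactamase readout after 16 h compound treatment under 3 nM 1-alpha,25-dihydroxyvitamin D3 stimulation.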

[10] = qHTS assay to identify small molecule agonists of the NFkB signaling pathway - cell viability counter screen (AID 1159515; calls by dose curve; also: nearly all actives have a fitted effect of over 55% in size; also: potency is read from the fitted curve at half-maximal effect)
Procedure, shortened: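 Using the same wells as the NFkB reporter read, ME-180 NFkB-bla cells given compounds for 5 hr were assessed for viability via CellTiter-Glo, with luminescence taken after a 30 min room-temperature incubation.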

[11] = qHTS assay to identify small molecule agonists of the endoplasmic reticulum stress response signaling pathway (AID 1159516; active = well fitted activation curve with a large enough effect in the signal ratio in the repeat runs, not every such curve was filed as active; the % refers to the signal ratio)
Procedure, shortened: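 An ESRE-bla HeLa cell assay: compounds were pin-transferred from DMSO onto overnight-plated cells and left 5 hr at 37 C. Substrate was then loaded for 2 hr at room temperature before reading fluorescence at 460 nm and 530 nm.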

[12] = qHTS assay to identify small molecule agonists of the endoplasmic reticulum stress response signaling pathway - cell viability counter screen (AID 1159517; calls by dose curve; also: nearly all actives have a fitted effect of over 50% in size; also: potency is read from the fitted curve at half-maximal effect)
Procedure, shortened: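 HeLa cells carrying an ESRE-driven beta-lactamase reporter receive compound for 5 hr at 37 C. Cell viability is then gauged with CellTiter-Glo by luminescence, 30 min at room temperature.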

[13] = qHTS assay to identify small molecule antagonists of the retinoid-related orphan receptor gamma (ROR-gamma) signaling pathway - cell viability counter screen (AID 1159520); also: nearly all actives have a fitted effect of over 50% in size; also: potency is read from the fitted curve at half-maximal effect
Procedure, shortened: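 Cytotoxicity was read from cellular ATP (CellTiter-Glo luminescence) after 16 hr at 37 C with 1 uM doxycycline induction. The inducer was added 2 hr after compound transfer to Tet-on ROR gamma CHO cells.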

[14] = qHTS assay to identify small molecule agonists of the AP-1 signaling pathway - cell viability counter screen (AID 1159525; calls by dose curve; also: nearly all actives have a fitted effect of over 55% in size; also: potency is read from the fitted curve at half-maximal effect)
Procedure, shortened: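 Luminescent ATP readout (Cell Titer Glo, 30 min RT), normalised to DMSO and tetra n-octyl ammonium bromide controls. Cells were ME-180 AP-1-bla in 0.5% dialyzed FBS Opti-MEM, with a 5 h, 37 °C compound exposure.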

[15] = qHTS assay to identify small molecule agonists of the AP-1 signaling pathway (AID 1159526; calls by dose curve)
[16] = target: Retinoic acid receptor RXR-alpha (Homo sapiens) (UniProt P19793); experiment: qHTS assay to identify small molecule agonists of the RXR signaling pathway (AID 1159527; calls by dose curve; also: nearly all actives have a fitted effect of over 35% in size; also: potency is read from the fitted curve at half-maximal effect)
Chain of Retinoic acid receptor RXR-alpha (Homo sapiens) (P19793 whole entry, looked up): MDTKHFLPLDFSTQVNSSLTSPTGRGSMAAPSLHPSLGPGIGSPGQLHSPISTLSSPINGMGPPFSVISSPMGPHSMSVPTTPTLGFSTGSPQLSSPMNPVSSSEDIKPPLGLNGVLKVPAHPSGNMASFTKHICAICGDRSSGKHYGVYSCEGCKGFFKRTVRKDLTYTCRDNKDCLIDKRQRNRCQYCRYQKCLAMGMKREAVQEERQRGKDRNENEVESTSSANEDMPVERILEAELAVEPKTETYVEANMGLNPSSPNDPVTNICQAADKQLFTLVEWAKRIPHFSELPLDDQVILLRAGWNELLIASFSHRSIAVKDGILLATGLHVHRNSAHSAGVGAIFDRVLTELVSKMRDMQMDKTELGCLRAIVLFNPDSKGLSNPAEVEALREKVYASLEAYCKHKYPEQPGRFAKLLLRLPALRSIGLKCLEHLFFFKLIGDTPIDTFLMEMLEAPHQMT
Procedure, shortened: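 Reporter activation is measured as beta-lactamase activity via FRET substrate cleavage (emission 460/530 nm) in HEK 293T cells expressing an RXR-alpha-driven bla construct, following 16 hr compound exposure at 37 C.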

[17] = target: Bile acid receptor (Homo sapiens) (UniProt Q96RI1); experiment: qHTS assay to identify small molecule antagonists of the farnesoid-X-receptor (FXR) signaling pathway (AID 743217; active = well fitted inhibition curve with a large enough effect in the signal ratio in the repeat runs, not every such curve was filed as active; the % refers to the signal ratio)
Chain of Bile acid receptor (Homo sapiens) (Q96RI1 whole entry, looked up): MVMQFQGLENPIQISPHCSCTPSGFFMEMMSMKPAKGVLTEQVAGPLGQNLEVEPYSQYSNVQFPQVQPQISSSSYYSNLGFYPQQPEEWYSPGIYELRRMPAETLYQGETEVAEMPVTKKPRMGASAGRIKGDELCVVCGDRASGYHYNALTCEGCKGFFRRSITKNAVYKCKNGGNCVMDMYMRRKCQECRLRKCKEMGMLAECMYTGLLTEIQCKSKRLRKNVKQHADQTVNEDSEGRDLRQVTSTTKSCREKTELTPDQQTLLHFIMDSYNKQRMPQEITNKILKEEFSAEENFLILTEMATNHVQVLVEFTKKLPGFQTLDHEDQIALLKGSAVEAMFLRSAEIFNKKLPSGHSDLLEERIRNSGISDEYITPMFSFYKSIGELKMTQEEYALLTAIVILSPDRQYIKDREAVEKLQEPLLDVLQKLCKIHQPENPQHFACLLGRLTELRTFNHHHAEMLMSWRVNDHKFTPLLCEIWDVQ
Procedure, shortened: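 GeneBLAzer FXR-UAS-bla HEK 293T, CDCA-stimulated (50 uM final). Compound treatment 16 h, 37 °C. Detection: beta-lactamase cleavage of B/G FRET substrate, fluorescence.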

[18] = target: Bile acid receptor (Homo sapiens) (UniProt Q96RI1); experiment: qHTS assay to identify small molecule agonists of the farnesoid-X-receptor (FXR) signaling pathway (AID 743220; active = well fitted activation curve with a large enough effect in the signal ratio in the repeat runs, not every such curve was filed as active; the % refers to the signal ratio; also: potency is read from the fitted curve at half-maximal effect)
Procedure, shortened: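 Beta-lactamase reporter under UAS control in GeneBLAzer FXR HEK 293T cells (5000/well) measured with LiveBLAzer FRET substrate after 2 h at room temperature. Compound exposure lasted 16 h at 37C.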

[19] = target: Nuclear receptor ROR-gamma (Homo sapiens) (UniProt P51449); experiment: qHTS assay to identify small molecule antagonists of the retinoid-related orphan receptor gamma (ROR-gamma) signaling pathway (AID 1159521; also: nearly all actives have a fitted effect of over 50% in size; also: potency is read from the fitted curve at half-maximal effect)
Procedure, shortened: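 Readout: ONE-Glo luciferase luminescence, 30 min at room temperature. System: Tet-on RORγ CHO, RORE-LUC. Sequence: compound 2 h, doxycycline 1 uM final, 16 h at 37 C.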

[20] = target: Vitamin D3 receptor (Homo sapiens) (UniProt P11473); experiment: qHTS assay to identify small molecule antagonists of the vitamin D receptor (VDR) signaling pathway (AID 743223; active = well fitted inhibition curve with a large enough effect in the signal ratio in the repeat runs, not every such curve was filed as active; the % refers to the signal ratio)
Procedure, shortened: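 After VDR-bla cells are plated and left 4 h at 37C, DMSO-dissolved compounds and 3 nM (final) calcitriol agonist are added. Incubation continues 16 h at 37C; FRET beta-lactamase substrate then develops 2 h at room temperature.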

| Compound | Potency [1] | Potency [2] | Potency [3] | Potency [4] | Potency [5] | Potency [6] | Potency [7] | Potency [8] | Potency [9] | Potency [10] | outcome [11] | Potency [12] | Potency [13] | Potency [14] | Potency [15] | Potency [16] | Potency [17] | Potency [18] | Potency [19] | Potency [20] |
| --- | --- | --- | --- | --- | --- | --- | --- | --- | --- | --- | --- | --- | --- | --- | --- | --- | --- | --- | --- | --- |
| COc1nc(C)nc(Cl)c1NC1=NCCN1 | inactive | inactive | inactive | inactive | inactive | inactive | inactive | inactive | inactive | inactive | inactive | inactive | inactive | inactive | inactive | inactive | – | – | – | – |
| Cc1occc(=O)c1OC(=O)C(C)C | inactive | inactive | inactive | inactive | inactive | inactive | inactive | inactive | inactive | inactive | inactive | inactive | inactive | inactive | inactive | inactive | – | – | – | – |
| CC(=O)Nc1ccc(C(=O)CCl)cc1 | inactive and 49 µM (active) | inactive | inactive and 43.6 µM (active) | inactive | inactive and 54.9 µM (active) | inactive | inactive | inactive and 54.9 µM (active) | inactive | inactive | inactive | inactive and 27.5 µM (active) | inactive and 13.7 µM (active) | inactive | inactive | 11 µM (active) | inactive | – | – | – |
| COc1ccc(CCN2CCC(Nc3nc4ccccc4n3Cc3ccc(F)cc3)CC2)cc1 | 2.81 µM (active) and 7.5 µM (active) | – | 3.16 µM (active) and 23.7 µM (active) | – | 2.81 µM (active) and 23.7 µM (active) | 7.07 µM (active) and 29.8 µM (active) | – | 3.98 µM (active) and 10.6 µM (active) | 6.3 µM (active) and 23.9 µM (active) | 17.8 µM (active) | inactive | 31.6 µM (active) | 17.6 µM (active) and 26.6 µM (active) | 35.4 µM (active) and inactive | inactive | – | – | inactive | 9.9 µM (active) and 11.9 µM (active) | – |
| CCCCOCCOC(=O)c1ccccc1C(=O)OCCOCCCC | 47.9 µM (active) and inactive | inactive | 42.7 µM (active) and inactive | inactive | inactive | inactive | inactive | 30.2 µM (active) and inactive | inactive | inactive | inactive | inactive | inactive | inactive | – | inactive | – | inactive | inactive | inactive |
| O=C(O)c1cc(Cl)cc(Cl)c1 | – | inactive | inactive | inactive | inactive | inactive | – | inactive | – | inactive | inactive | inactive | inactive | inactive | inactive | inactive | – | – | inactive | – |
| CCOC(=O)C(C)C(C)=O (stereo unspecified) | inactive | inactive | inactive | inactive | inactive | inactive | – | inactive | inactive | inactive | inactive | inactive | inactive | inactive | inactive | inactive | – | – | – | – |
| O=C1NCC2(CCN(CCc3ccccc3)CC2)O1 | inactive | – | inactive | – | inactive | inactive | – | inactive | – | inactive | inactive | inactive | inactive | inactive | inactive | inactive | – | – | – | – |
| NCCO | inactive | – | inactive | – | inactive | inactive | – | inactive | inactive | inactive | inactive | inactive | inactive | inactive | inactive | inactive | – | – | – | – |
| Nc1ccc(O)cc1 | inactive | – | – | – | 25.5 µM (active) and inactive | inactive | – | inactive | inactive | inactive | inactive | inactive | 63.5 µM (active) and inactive | 32.1 µM (active) and inactive | inactive | inactive | inactive | 20.3 µM (active) and inactive | 31.8 µM (active) and inactive | inactive |
| NC(N)=NC(=O)Cc1c(Cl)cccc1Cl | – | inactive | inactive | inactive | – | inactive | inactive | inactive | – | inactive | inactive | inactive | inactive | inactive | inactive | inactive | – | – | – | inactive |
| CCCC(=O)c1ccccc1 | inactive | inactive | – | inactive | inactive | inactive | inactive | inactive | inactive | inactive | inactive | inactive | inactive | inactive | inactive | inactive | – | – | – | – |
| CCCOC(=O)c1cc(O)c(O)c(O)c1 | inactive | inactive | inactive | inactive | inactive | inactive | inactive | inactive | inactive | inactive | inactive | inactive | inactive | inactive | inactive | – | – | inactive | 27.2 µM (active) | inactive |
| CCc1ccc(C(c2ccc(CC)cc2)C(Cl)Cl)cc1 | inactive | inactive | inactive | inactive | – | inactive | inactive | inactive | inactive | inactive | inactive | inactive | inactive | inactive | inactive | – | – | inactive | inactive | inactive |
| Cc1cccc([N+](=O)[O-])c1C(=O)O | inactive | inactive | – | inactive | inactive | inactive | inactive | inactive | – | inactive | inactive | inactive | inactive | inactive | inactive | inactive | inactive | inactive | – | – |
| OCCN1CCNCC1 | inactive | inactive | inactive | inactive | inactive | inactive | inactive | inactive | inactive | inactive | inactive | inactive | 60.5 µM (active) and inactive | inactive | inactive | inactive | inactive | inactive | – | inactive |
| CNC1(C)C2CCC(C2)C1(C)C (stereo unspecified) | inactive | inactive | inactive | inactive | inactive | inactive | inactive | – | – | inactive | inactive | inactive | inactive | inactive | inactive | inactive | inactive | inactive | – | – |
